Experimental data taken from PubChem BioAssay AID720504 (National Center for Advancing Translational Sciences (NCATS), 2013).
About 10,000 (2.8%) of roughly 360,000 compounds were called active. Inconclusive results (about 4%) are left out. This is one part of a sample in which actives are shown more often than they occur. Calls follow the shape of the dose curve; as a rule, active = well fitted inhibition curve with a large enough effect; inconclusive = small, poorly fitted or top-dose-only effect; inactive = flat fitted curve, though single readings scatter.

target: Serine/threonine-protein kinase PLK1 (Homo sapiens) (UniProt P53350); test: qHTS for Inhibitors of PLK1-PDB (polo-like kinase 1 - polo-box domain): Primary Screen; details: Plk1 PBD binding of FITC phosphopeptide, fluorescence polarization; also: nearly all actives have a fitted effect of over 65% in size; as to max response, negative = inhibition: series mostly up to about 57 µM
From the text: The polo-like kinase 1 (Plk1) is a member of a conserved subfamily of serine / threonine protein kinases that plays a pivotal roles in cell proliferation. It has a C-terminal non-catalytic region called the polo-box domain (PBD) that plays a crucial role in the subcellular localization of the Plk1. […] Furthermore, depletion of the overexpressed Plk1 by RNAi efficiently induces apoptotic cell death in cancer and reduces tumor growth in mouse xenograft models. Thus, targeting Plk1 is an appealing strategy for anti-cancer therapy. Therefore, this project aimed to screen the Molecular Libraries Small Molecule Repository (MLSMR) using a novel approach to find inhibitors that target the Plk1 PBD instead of the conventional N-terminal catalytic domain. This project employed a fluorescence polarization (FP) assay using a FITC-conjugated phospho-9-mer (p-9-mer) peptide and purified human Plk1 PBD protein. The identified small molecule inhibitors of Plk1 PBD can then further be developed into useful tools for biomedical and clinical research that complements or replaces current relevant disease therapy. NIH Chemical Genomics Center [NCGC] NIH Molecular Libraries Probe Centers Network [MLPCN] MLPCN Grant: MH100728 Assay Submitter (PI): Kyung Lee, NCI
Four microliter of 25 nM FITC-p-9-mer + 60 nM Plk1 PBD in buffer solution (final concentrations 25 nM and 60 nM respectively) or 4 uL of 25 nM FITC-p-9-mer (final concentration 25 nM) in buffer will be dispensed into a 1,536 Greiner medium-binding black solid plate. Small molecules at final concentrations of 18 nM to 57 uM and positive control phospho-9-mer (sequence: Ac-PPLHSpTAI-NH2) at final concentrations 26 nM to 57 uM and phospho-13-mer (sequence: Ac-[…]pTAI-NH2) at final concentrations of 1 nM to 2.3 uM will be pin-transferred (23 nL) to the plate via a Kalypsys pin-tool robotics equipped with a 1,536-pin array. The reaction plate will be centrifuged for 1 min at 1000 rpm and incubated at room temperature for 10 min. The FITC fluorescence signals will be read using the PerkinElmer ViewLux plate reader at 480 / 20 nm excitation and 540 / 20 nm S and P polarization emission wavelengths. Reagent bottles will be kept submerged into 4 °C recirculating chiller bath and all liquid lines will be covered with aluminum foil to minimize degradation. Library plates will be screened starting from the lowest to the highest concentrations to minimize compound carryover. Vehicle only plates, with DMSO being pin-transferred instead of compound solutions, will be included regularly throughout the screen to record any systematic shifts in assay signal.
% is scaled to controls: 0 for no effect and ±100 for the full control effect; potency is read from the fitted curve at half-maximal effect.

Serine/threonine-protein kinase PLK1 (Homo sapiens), sequence (P53350 whole entry, looked up, the tested form may be a part): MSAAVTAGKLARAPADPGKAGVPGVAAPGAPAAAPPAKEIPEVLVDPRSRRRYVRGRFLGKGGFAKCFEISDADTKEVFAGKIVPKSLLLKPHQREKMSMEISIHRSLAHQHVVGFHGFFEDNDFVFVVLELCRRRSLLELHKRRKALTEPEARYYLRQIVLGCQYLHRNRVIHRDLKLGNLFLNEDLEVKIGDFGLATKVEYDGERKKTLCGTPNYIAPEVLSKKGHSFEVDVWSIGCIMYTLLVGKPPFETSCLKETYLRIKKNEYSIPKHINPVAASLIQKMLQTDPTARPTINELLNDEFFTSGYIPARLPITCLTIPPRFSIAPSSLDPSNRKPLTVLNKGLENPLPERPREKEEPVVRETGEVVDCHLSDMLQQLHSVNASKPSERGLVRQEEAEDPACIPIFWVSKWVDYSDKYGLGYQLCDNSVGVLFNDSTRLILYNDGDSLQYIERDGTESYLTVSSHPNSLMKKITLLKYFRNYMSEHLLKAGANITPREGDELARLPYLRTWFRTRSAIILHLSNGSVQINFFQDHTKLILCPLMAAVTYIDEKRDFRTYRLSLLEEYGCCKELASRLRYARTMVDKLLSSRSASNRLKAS

| Structure (SMILES) | max response, negative = inhibition | Potency |
| --- | --- | --- |
| CO[C@@H]1CN(C)C(=O)c2cc(NC(=O)C3CC3)ccc2OC[C@H](C)N(C(=O)CN2CCOCC2)C[C@@H]1C | -4.89% (inactive) |  |
| Cc1onc(C(=O)NN)c1C(=O)N1CCN(C(c2ccccc2)c2ccccc2)CC1 | 1.96% (inactive) |  |
| COc1ccc(C(O)c2nc(-c3ccc4c(c3)OCO4)cs2)cc1 (centres undefined) | 6.53% (inactive) |  |
| COc1cc2c(=O)n(C)c3ccccc3c2cc1OC | -8.91% (inactive) |  |
| CC(C)c1cc(C(=O)N(C)C2CCCN(Cc3ccccc3F)C2)n(C)n1 (centres undefined) | -5.2% (inactive) |  |
| CSCCC(NS(=O)(=O)c1ccccc1F)C(=O)N1CC=C(c2ccccc2)CC1 (centres undefined) | 0.274% (inactive) |  |
| O=C(CC[C@H]1O[C@@H](n2ccc(=O)[nH]c2=O)[C@H](O)[C@@H]1O)N[C@H](Cc1ccccc1)C(=O)NCCCN1CCCC1=O | -13.5% (inactive) |  |
| CC[C@@H](C)[C@H](NC(=O)CCc1c(C)c2cc3c4c(oc3c(C)c2oc1=O)CCCC4)C(=O)O | -24% (inactive) |  |
| Cc1ccc(-n2nc(-c3ccco3)cc2C(=O)NCc2cccnc2)cc1 |  | 9.47 µM (active) |
| Cc1nc2c(C(=O)NCc3ccc4c(c3)OCO4)c[nH]n2c(=O)c1Cc1ccccc1F |  | 21.2 µM (active) |
| C#CCOc1ccc(/C=C2/C(=O)ON=C2C)cc1OCC |  | 2.12 µM (active) |
| CCc1ccc(C2C(C#N)=C(N)N(N(C)C)C3=C2C(=O)CCC3)s1 (centres undefined) | 2.14% (inactive) |  |
| Nc1nnn(CC(=O)N/N=C/c2ccc(O)cc2)n1 | -3.01% (inactive) |  |
| CC1(C(=O)Nc2cccnc2)Cc2c(-c3ccccc3)ccnc2O1 (centres undefined) | -6.2% (inactive) |  |
| Cc1cc(C)nc(N(C#N)CC(=O)Nc2ccccc2)n1 | -10.2% (inactive) |  |
| CCN(CC)C(=O)C1=C(C)N(Cc2ccc(F)cc2)C(=O)C(CC(=O)NC2CCCC2)C1 (centres undefined) | 3.61% (inactive) |  |
| O=C(C1CCN(S(=O)(=O)c2cnc[nH]2)CC1)N1CCN(Cc2ccc3c(c2)OCO3)CC1 |  | 2.99 µM (active) |
| CCCc1ccc(C(O)c2ncc(-c3cccc(OC)c3)[nH]2)cc1 (centres undefined) | -2.5% (inactive) |  |
| COc1cccc(C(NC(C)=O)c2nc(-c3cnc4ccccc4c3)cs2)c1 (centres undefined) | -4.39% (inactive) |  |
| COc1ccc(C(=O)N2CCC(C(=O)Nc3cccc(C)c3)CC2)cc1OC | -1.21% (inactive) |  |
| Cc1cccc(CS(=O)(=O)c2ncc(Cl)c(C(=O)Nc3ccc(F)cc3)n2)c1 |  | 16.8 µM (active) |

| Structure (SMILES) | max response, negative = inhibition | Potency |
| --- | --- | --- |
| Cc1ccc(S/C(=N\S(=O)(=O)c2ccc(Cl)cc2)c2ccccc2)cc1 |  | 2.67 µM (active) |
| Cc1ccc(SCc2cc(=O)[nH]c(N3CCCCC3)n2)cc1 | -8.91% (inactive) |  |
| Cc1cc(Cl)ccc1-c1nc(NCCN(C)C)nc2ccsc12 | -8.63% (inactive) |  |
| CC(=O)N1Cc2ccccc2CC1C(=O)O (centres undefined) |  | 2.67 µM (active) |
| COC(=O)c1ccc2nc(-c3ccccc3)c(Cc3ccc(OC)cc3C)n2c1 | -8.32% (inactive) |  |
| O=C(Cn1cnc2ccccc2c1=O)Nc1cccc(S(=O)(=O)N2CCCCC2)c1 |  | 26.7 µM (active) |
| CCOC(=O)C1(C)CCCN(C(=O)c2cccc(Cl)c2)C1 (centres undefined) | -9.97% (inactive) |  |
| CCN(CC)S(=O)(=O)c1ccc(NC(=O)c2cccnc2Cl)c(NC(=O)c2cccnc2Cl)c1 |  | 23.8 µM (active) |
| CCOC(=O)[C@]12CCC=C1N(CCC1=CCCCC1)C(=O)[C@H](CC(=O)NCc1ccc(C)o1)C2 | -24.8% (inactive) |  |
| Cc1snc(SCc2c(F)cccc2Cl)c1C#N | -3.96% (inactive) |  |
| Nn1c(SCC(=O)Nc2nccs2)nnc1-c1ccco1 | -17.8% (inactive) |  |
| COc1ccccc1-c1n[nH]nc1C1=CC(=O)CC(C)(C)C1 | -7.34% (inactive) |  |
| COC(=O)C[C@H]1C[C@@H]2c3cc(NC(=O)Nc4ccccc4)ccc3O[C@@H]2[C@@H](CO)O1 | 0.628% (inactive) |  |
| CCc1ccccc1OCC(=O)Nc1ccc2c(c1)OCCO2 | -10.4% (inactive) |  |
| O=c1[nH][nH]c2c1[C@H](c1ccc(Cl)cc1)O[C@H](CCc1ccccc1)C2 | -16.9% (inactive) |  |
| CCOc1ccc(N2CC(C(=O)NCc3ccccn3)CC2=O)cc1 (centres undefined) | 6.65% (inactive) |  |
| Cc1cc(NC(=O)CCC(=O)N(c2cccc(F)c2)C(C(=O)NC2CCCC2)c2ccncc2)no1 (centres undefined) | -7.93% (inactive) |  |
| COc1ccc(-c2cc(NC=O)c3ncc(-c4cccc(C(=O)N(C)C)c4)n3c2)c(OC)c1 | -16.4% (inactive) |  |
| CCc1ccccc1NC(=O)CN1CCN(C(=O)c2cc(C3CC3)nn2-c2ccccc2)CC1 | 7.48% (inactive) |  |
| CCCN1CCN(CCCNC(=O)CN2C(=O)COc3ccccc32)CC1 | -2.49% (inactive) |  |
| Cc1oc2c(F)c(F)c(F)c(F)c2c1S(=O)(=O)Nc1cccc(C(F)(F)F)c1 |  | 37.7 µM (active) |

| Structure (SMILES) | max response, negative = inhibition | Potency |
| --- | --- | --- |
| CCc1ccccc1S(=O)(=O)Cc1ccc(C(=O)NCCc2ccccc2)o1 |  | 26.7 µM (active) |
| CN(CCc1ccccc1)c1ccc([N+](=O)[O-])cn1 | -3.04% (inactive) |  |
| CN=C1SC(CC(=O)Nc2ccc(C(=O)O)cc2)C(=O)N1C (centres undefined) | -12.2% (inactive) |  |
| CC(=O)Nc1cncc(-c2ccccc2CO)n1 | 3.65% (inactive) |  |
| CCCNC(=O)c1cc(C2CCCCN2C(=O)OC)on1 (centres undefined) | -6.79% (inactive) |  |
| N#Cc1ccc(OCC(=O)Nc2nc(-c3ccccn3)cs2)cc1 |  | 8.44 µM (active) |
| COCCn1c(SCC(=O)Nc2ccc(F)cc2F)nc2c(c1=O)SCC2 | 10.8% (inactive) |  |
| CC1(Cc2ccccc2C#N)C(=O)Nc2ccc(-c3ccc4[nH]ccc4c3)cc21 (centres undefined) | 2.71% (inactive) |  |
| CCCn1c(=O)c(C(=O)Nc2cc(C)ccn2)c(O)c2ccccc21 | -9.12% (inactive) |  |
| CCn1c(SCC(=O)N/N=C/c2ccccc2OCC(=O)O)nnc1-c1ccc(C(C)(C)C)cc1 | 5.13% (inactive) |  |
| CC(Oc1cccc(NC(=O)c2cccs2)c1)C(=O)c1ccccc1 (centres undefined) | -3.5% (inactive) |  |
| CC1(C(=O)NCc2ccccc2)CN(S(C)(=O)=O)CC(=O)N1CC(F)(F)F (centres undefined) | 3.31% (inactive) |  |
| CCCc1cc(=O)oc2c(C)c(OCC(=O)Nc3ccccn3)ccc12 | 7.66% (inactive) |  |
| CC1(C(=O)NCc2ccc3c(c2)OCO3)CCN1C(=O)Cc1cccc2ccccc12 (centres undefined) | -5.76% (inactive) |  |
| CCCS(=O)(=O)NC(=O)C1(C)CCCN(C(=O)c2cc(C)on2)C1 (centres undefined) | -2.32% (inactive) |  |
| C[C@H]1CN([C@@H](C)CO)C(=O)c2cc(C3=CCCCC3)cnc2O[C@@H]1CN(C)C(=O)Cc1ccccc1 | -26.3% (inactive) |  |
| COc1ccc(CCNC(=O)COC(=O)c2cc(=O)c3ccccc3o2)cc1 | -2.93% (inactive) |  |
| OC[C@@H]1CN(Cc2cccs2)C[C@H](n2cnc3c(NC4CCCC4)ncnc32)O1 | -8.04% (inactive) |  |
| Cc1ccc(S(=O)(=O)N[C@H]2CCC[C@@H]2O)cc1 | -13.6% (inactive) |  |
| CCOC(=O)CNc1nc(Cl)nc(Nc2ccccc2)n1 |  | 21.2 µM (active) |
| CC(=O)Nc1cc(-c2ccc(N3CCN(C)CC3)cc2)cn2c(-c3cccc(C(=O)N(C)C)c3)cnc12 | -2.75% (inactive) |  |

| Structure (SMILES) | max response, negative = inhibition | Potency |
| --- | --- | --- |
| CN(C)CCNC(=O)c1cccc(-c2cnc3c(NC=O)cc(-c4cccc(C(F)(F)F)c4)cn23)c1 | -13.6% (inactive) |  |
| Cc1ccc(CN(C)C[C@@H]2OCc3cnnn3CCCC(=O)N([C@@H](C)CO)C[C@H]2C)cc1 | -4.71% (inactive) |  |
| CC1CC(NC(=S)N(C)C)CC(C)(C)C1 (centres undefined) | -1.25% (inactive) |  |
| CN1CCN(C(=O)c2ccc(NC(=O)c3ccc(Br)o3)cc2)CC1 | -7.09% (inactive) |  |
| C[C@H]1CN([C@@H](C)CO)C(=O)CCCn2cc(nn2)CO[C@@H]1CN(C)S(=O)(=O)c1ccc(-c2ccccc2)cc1 | -23.9% (inactive) |  |
| O=C(CCc1ccccc1)NNc1ccc(F)cc1 | -17.7% (inactive) |  |
| CCOC(=O)N1C(=O)C[C@](Sc2ccc(C)cc2)(C(=O)OC)[C@H]1c1ccccc1 | -3.98% (inactive) |  |
| Nc1ncnc2c1ncn2[C@@H]1O[C@H](C(=O)NCC(F)(F)F)[C@@H](O)[C@H]1O | -5.72% (inactive) |  |
| CC(=O)Nc1ccccc1NC(=O)c1cc(C)cc(C)c1 |  | 9.47 µM (active) |
| O=C(NNc1cc(Cl)ccc1Cl)c1cccnc1Cl | 7.67% (inactive) |  |
| O=C(/C=C/c1ccccc1Cl)Nc1ccc(S(=O)(=O)Nc2ncccn2)cc1 | -7.83% (inactive) |  |
| CC1CCN(C(=S)c2ccc(-c3ccc(Cl)cc3Cl)o2)CC1 |  | 21.2 µM (active) |
| CC(C)N(C(=O)CN1CCN(S(=O)(=O)c2ccc(Br)s2)CC1)C(C)C | 1% (inactive) |  |
| O=C(/C=C/NNC(=O)c1cccc(Br)c1)c1ccccc1 | -5.78% (inactive) |  |
| C=CCn1cnc2scc(-c3ccccc3)c2c1=O | -4% (inactive) |  |
| CC(C)n1ncc2c(C(=O)N3CCN(Cc4cccs4)CC3)cc(C3CC3)nc21 | -8.38% (inactive) |  |
| COc1ccc([C@H]2C[C@@H](n3cc(COC(=O)c4ccccc4)nn3)[C@H](O)CN2C(=O)c2cccs2)cc1 | -9.99% (inactive) |  |
| COc1ccc(-c2coc3c(C(=O)NC(C)C)cccc23)c(C)c1 | -1.63% (inactive) |  |
| O=C(O)c1cccc(S(=O)(=O)Nc2ccc(O)cc2Sc2nc3ccccc3s2)c1 |  | 13.4 µM (active) |
| COc1cccc(NC(=O)Nc2ccc(F)cc2)c1 | -6.36% (inactive) |  |
| CC(C)Oc1cc(F)ccc1-c1cc(C(=O)Nc2cccc(Cl)c2)[nH]n1 | -2.39% (inactive) |  |
